# High-throughput results deposited in PubChem BioAssay by National Center for Advancing Translational Sciences (NCATS).
# This is a sample that favours compounds with a hit; in the whole collection about 18% have one here.
# TDP1 inh = TDP1 (human) enzyme inhibition; Q9NUW8; recombinant TDP1, AlphaScreen DNA substrate cleavage; 0.28% of 350,000 active; Potency, µM (series often up to 130 µM), actives largely listed as inhibitors; further: nearly all actives have a fitted effect of over 40% in size
# Target sequence (Q9NUW8 whole entry, looked up): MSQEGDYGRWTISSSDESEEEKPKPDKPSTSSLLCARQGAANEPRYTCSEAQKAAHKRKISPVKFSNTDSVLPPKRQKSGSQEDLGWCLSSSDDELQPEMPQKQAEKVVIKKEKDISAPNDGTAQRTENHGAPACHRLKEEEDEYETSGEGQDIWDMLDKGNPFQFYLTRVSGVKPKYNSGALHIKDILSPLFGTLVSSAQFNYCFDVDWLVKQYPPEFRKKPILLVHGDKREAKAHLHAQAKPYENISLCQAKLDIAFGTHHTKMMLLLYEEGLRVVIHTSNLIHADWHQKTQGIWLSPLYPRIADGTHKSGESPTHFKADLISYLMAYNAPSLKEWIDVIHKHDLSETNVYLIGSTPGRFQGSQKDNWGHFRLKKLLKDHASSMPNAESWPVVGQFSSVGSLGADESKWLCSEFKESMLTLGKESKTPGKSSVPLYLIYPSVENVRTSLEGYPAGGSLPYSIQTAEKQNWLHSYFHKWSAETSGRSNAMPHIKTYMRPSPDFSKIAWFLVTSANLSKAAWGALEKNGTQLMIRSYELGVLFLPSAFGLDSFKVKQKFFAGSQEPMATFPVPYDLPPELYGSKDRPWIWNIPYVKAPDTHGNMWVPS
#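 Steps: enzyme plus compound, 15 min RT; add biotin/phosphotyrosine-FITC oligonucleotide (15 nM final), react 5 min; add donor/acceptor beads (10 ug/ml final), 10 min; read AlphaScreen. Tdp1 at 1 nM final.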
# TGFb inhibitor = inhibitors of TGF-b signaling; HepG2 CAGA-GFP TGF-b/SMAD3 reporter, GFP fluorescence, 18 h; TGF-beta stimulated, 500 pg/mL final; AID 588855; 1.2% of 410,000 active; Potency, µM (highest dose often 46.1 µM), hits mostly inhibitors; further: nearly all actives have a fitted effect of over 65% in size
#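 Inhibition was scored as loss of TGF-beta-induced (500 pg/mL final, 18 hours, 37 degrees C) GFP in HEPG2 cells carrying a CAGA-GFP reporter, in DMEM with 1% FBS. Well GFP was summed per cell; Activity was normalised to unstimulated and stimulated DMSO wells, then concentration-response fitting.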
# IL1B secr inh = inflammasome signaling inhibition, IL-1 beta readout. AID 743279. THP-1 LPS/ATP IL-1B secretion, AlphaLISA, 16 h; hits give low values. activity change, % at 57.5 µM. 4.7% of 360,000 active; in the data active means activity change below about -50%; inconclusive means mostly about -30% to -49%
#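 THP-1 cells pretreated 1 hr with compounds (up to 57.5 uM final), then stimulated with LPS (250 ng/mL final) plus ATP (1.25 mM final); secreted IL-1B measured by AlphaLISA after 16 hr, decreased signal indicating inhibition.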
# DT40 TDP1 CPT = growth inhibition of DT40 Tdp1-/-;hTDP1 cells with camptothecin (screen for TDP1 inhibitors). Potency, µM (doses to about 46.2 µM), usual class: inhibitors. chicken DT40 Tdp1-/-;hTDP1 cells + 20 nM CPT, ATP luminescence, 48 h. 12% of 420,000 active. AID 686979; further: nearly all actives have a fitted effect of over 55% in size
#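 Chicken DT40 Tdp1-/- cells complemented with human TDP1, 400 cells/well, exposed to compounds plus 20 nM camptothecin for at least 48 h at 37 C; viability read as ATP content by CellTiter-Glo luminescence.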
# HepG2 viability = HepG2 cytotoxicity, counter-screen for TGF-b inhibitors. HepG2 CAGA-GFP viability, ATP luminescence, 18 h. Potency, µM (doses to about 46.1 µM), actives largely listed as cytotoxic. 0.76% of 410,000 active. AID 588856
#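 CellTiter-Glo luminescence gave cytotoxicity after 18 hours at 37 degrees C. The cells were HepG2 CAGA-GFP in 1% FBS DMEM, stimulated with 500 pg/mL TGF-beta after compound addition. %Activity was normalised to no-cell wells (complete cell-killing) and DMSO (no toxicity), and curves were fitted and classified.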
# DT40 TDP1 no CPT = qHTS for Inhibitors of human tyrosyl-DNA phosphodiesterase 1 (TDP1): qHTS in cells in absence of CPT; 15% of 420,000 active; Potency, µM (doses to about 46.2 µM), actives largely listed as inhibitors; AID 686978, 2013; DT40 Tdp1-/- hTDP1 cells, no CPT, ATP luminescence, 48 h; further: nearly all actives have a fitted effect of over 55% in size
#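 Readout: luminescence from CellTiter-Glo after 30 min in the dark at RT. Cells: DT40 Tdp1-/- with stable hTDP1, 400/well. Exposure: compounds alone, ≥48 hr, 37 °C.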
# Hits are given with their value; n = inactive; u = inconclusive; x = no result given; [ ] = dose if it differs, or a comment. Unless noted, the call rests on the fitted dose curve; in most records, active means well fitted curve in the direction sought with a large enough effect; inconclusive means small, poorly fitted or top-dose-only effect, or another doubt; inactive means no such curve, though single readings can be large; an effect the other way counts as inactive or inconclusive.
SMILES,TDP1 inh,TGFb inhibitor,IL1B secr inh,DT40 TDP1 CPT,HepG2 viability,DT40 TDP1 no CPT
COc1c2ccccc2nc2ccccc12,x,n,n,u,n,u
Cc1ccc(N2CCN(C(=O)C(=O)c3cccc([N+](=O)[O-])c3)CC2)cc1,x,x,n,u,x,u
O=C(NCc1nnc2n1CCN(Cc1ccc(C(F)(F)F)cc1)CC2)c1cccc(F)c1,x,x,x,n[9.04 µM],x,u
O=C(Cn1cc(S(=O)(=O)Cc2cccc(Cl)c2)c2ccccc21)Nc1ccccc1C(F)(F)F,n,n,x,13µM,n,u
COc1ccc(-c2cc(C(=O)Oc3ccccc3)c3cc(C)ccc3n2)cc1,n[12.3 µM],u,x,u,n,5.2µM
Cc1ccccc1C(=O)O/N=C/c1c(N2CCOCC2)n(C)c2ccccc12,n,u,n,1.5µM,n,1.3µM
COc1ccc(C(=O)NCCN2Cc3cc(C)ccc3OC(C)C2)c(OC)n1 (configuration not stated),x,x,x,n[9.04 µM],x,n
Cc1sc2ncnc(N3CCN(C(=O)c4ccco4)CC3)c2c1C,n,n,n,n,n,21µM
COc1ccc(CC(=O)Nc2nc(C(C)(C)C)cs2)cc1,n,u,-108,n,n,n
Cc1ccc(S(=O)(=O)N(C)C)cc1NC(=O)CN1C(=O)NC(Cc2ccccc2)C1=O (configuration not stated),n,n,n,n,n,n
O=C(Nc1cccc([N+](=O)[O-])c1)Nc1cccs1,n,u,u,23µM,n,u
CC(C)N=C(N)N=C(N)Nc1ccc(Cl)cc1,x,n,u,26µM,n,9.2µM
COC(=O)/C=C/c1cc(F)ccc1S(=O)(=O)Nc1ccccc1,x,n,x,u,n,u
O=C(C1CCN(Cc2ccc(Cl)cc2)CC1)N1CCN(C(c2ccccc2)c2ccccc2)CC1,n,u,-53,u,n,12µM
CCCN(C(=O)c1cc2c(Cl)nc3ccccc3c2s1)c1cccc(C)c1,n,n,x,20.6µM,n,25.9µM
CCSc1nc2n(n1)C(c1ccc(CC)cc1)C(C(=O)Nc1ccccc1OC)=C(C)N2 (configuration not stated),n,n,x,16µM,n,23µM
COc1ccc(C(=O)OCC(=O)Nc2ccc3c(c2)OCO3)cc1S(=O)(=O)N1CCOCC1,n,n,n,n,n,n
CC[N+](C)(C)c1ccc(/C=C/c2ccc3ccccc3n2)cc1,x,6.3µM,x,0.028µM,n,u
Cc1cccc2[nH]c3c(N4CCN(C(=O)c5ccco5)CC4)ncnc3c12,n,n,u,u,n,18µM
CCOc1ccc(NC(=O)CCc2c(C)nc3c(c(C)nn3-c3ccccc3)c2C)cc1,n,n,x,n,n,n
COc1ccc(CCNS(=O)(=O)c2cc(-c3cc(C)no3)ccc2OC)cc1OC,n,n,x,n,n,n
CC(=O)N1c2ccc(S(=O)(=O)N3CCCCCC3)cc2CC1C(=O)NCc1ccc(Cl)cc1 (configuration not stated),n,n,x,u,n,u
O=C(NCc1ccco1)c1ccc(C(=O)NCc2ccco2)s1,n,n,n,u,n,26µM
COc1cccc(/C=N/NC(=O)c2cnn(-c3ccccc3)c2N)c1,x,u,n,u,n,21µM
CC(C)CN1CC(Br)C(=O)NC1=O (configuration not stated),x,n,n,u,n,u
SMILES,TDP1 inh,TGFb inhibitor,IL1B secr inh,DT40 TDP1 CPT,HepG2 viability,DT40 TDP1 no CPT
CCOC(=O)c1cc(-c2ccc(F)cc2)n(CC(=O)NC2CCCCC2)c1C,n,n,x,n,n,u
COc1ccc(C(=O)Nc2nnc(SCC(=O)NCC3CCCO3)s2)cc1OC (configuration not stated),n,n,n,n,n,n
CCOCC(=O)N1CCc2ccccc21,n,n,n,n,n,18µM
Cc1ccc(NC2=C(Cl)C(=O)OC2OC(=O)c2ccco2)cc1 (configuration not stated),n,n,n,u,n,16µM
Cc1nc2ccccc2c(=O)n1/N=C/c1ccc([N+](=O)[O-])o1,n,x,x,x,x,x
CC12CCC(C/C1=N\OC(=O)c1c(F)cccc1F)C2(C)C (configuration not stated),n,n,n,n,n,n
COc1ccccc1NS(=O)(=O)c1cccc(C(=O)N/N=C/c2ccc([N+](=O)[O-])o2)c1,n[0.505 µM],7.1µM,-92,3.7µM,n,2.9µM
COc1cc(OC)c(OC)cc1/C=N/NC(=S)NCCN1CCOCC1,n,n,n,18µM,n,16µM
O=C(Nc1ccc(N2CCOCC2)c(S(=O)(=O)Nc2ccccc2Cl)c1)c1ccc(F)cc1,n,n,-56,u,n,u
c1nc(N2CCOCC2)c2cc(-c3ccoc3)ccc2n1,x,x,x,8.2µM,x,u
COc1ccc(-c2csc(=Nc3ccccc3)n2CCO)cc1,n,n,n,u,n,u
FC(F)(F)c1cnc2c(c1)Nc1ccccc1S2,n,u,n,u,n,20.6µM
COc1cc(CNC(=O)c2ccc(NC(=O)N3CCCCc4ccccc43)cc2)cc(OC)c1OC,n,u,x,18µM,n,10µM
CCn1c(C(=O)NCc2ccc(OC)cc2)cc2sc(Cl)cc21,n,n,x,u,n,u
Cc1cccc2c1NC(=O)C21N2CCCC2C(C(=O)c2ccc3ccccc3c2)C12C(=O)Nc1ccccc12 (configuration not stated),n,u,n,u,n,26µM
O=S(=O)(c1ccccc1)n1nc(-c2ccc(Cl)cc2)nc1NCc1ccccc1,n,x,x,u,n,16µM
O=c1[nH]c(=O)c2[nH]c(=O)n(-c3ccccc3)c2[nH]1,x,n,n,n,n,n
CCc1ccc(NC(=O)Cn2cc(S(=O)(=O)c3ccc(F)cc3)c(=O)c3cc(OC)ccc32)cc1,n,n,x,u,n,u
CC(C)(C)OC(=O)NNC(=O)Nc1ccccc1C(F)(F)F,n,n,n,n,n,n
